In PubChem BioAssay (NCI):
The panel holds about 79,000 compounds, 15% with a hit somewhere; the sample as a whole holds those more often. Cut-off read from the data, not from the text of the source: active = growth inhibition above about 70%; inactive = the rest.

Legend:
[1] = NCI Yeast Anticancer Drug Screen. Data for the rad50 strain (AID 155);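 note: 0% = growth of vehicle-only cultures of the same strain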; conditions: S. cerevisiae rad50 strain growth inhibition; at 50.0 µM; hits give high values
Method in brief: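 Growth of the mutant yeast was measured after compound exposure and referenced to vehicle-treated cultures.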

[2] = NCI Yeast Anticancer Drug Screen. Data for the mec2-1 strain (AID 157); conditions: S. cerevisiae mec2-1 strain, at 50.0 µM, hits give high values
Method in brief: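 Yeast mec2-1 mutant treated with compound. Readout: growth inhibition vs vehicle controls.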

[3] = NCI Yeast Anticancer Drug Screen. Data for the sgs1 mgt1 strain (AID 161);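 note: 0% = growth of cultures given vehicle only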; conditions: S. cerevisiae sgs1 mgt1 strain, at 50.0 µM, hits give high values
Method in brief: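 Inhibition of yeast growth, normalised to vehicle-treated controls, is reported for a strain bearing genetic alterations in DNA damage repair.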

[4] = NCI Yeast Anticancer Drug Screen. Data for the cln2 rad14 strain (AID 165);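 note: 0% = growth equal to vehicle treated cultures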; conditions: S. cerevisiae cln2 rad14 strain, at 50.0 µM, hits give high values
Method in brief: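 cln2 rad14 yeast strain; compound exposure; growth inhibition read vs vehicle controls.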

[5] = NCI Yeast Anticancer Drug Screen. Data for the bub3 strain (AID 167); conditions: S. cerevisiae bub3 mutant strain, at 50.0 µM, hits give high values
Method in brief: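 Whole-cell yeast assay. The mutant strain was incubated with compounds, and growth inhibition was determined by comparison with vehicle-treated cells.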

[6] = NCI Yeast Anticancer Drug Screen. Data for the mlh1 rad18 strain (AID 175); conditions: S. cerevisiae mlh1 rad18 strain growth inhibition; at 50.0 µM; hits give high values
Method in brief: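 Yeast w/ defined DNA-repair lesions; compound exposure; growth vs vehicle controls → % inhibition.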

Measured: growth inhibition

CC(=O)NS(=O)(=O)c1ccc(NC(=O)CCC(=O)O)cc1
inactive: [1] -8.95% | [2] -20.4% | [3] 2.4% | [4] 7.2% | [5] 9.1% | [6] 4%

C[N+]1(CCC[N+]2(C)CCC3(CCCCC3)CC2)CCOCC1
inactive: [1] 18.6% | [2] -0.05% | [3] 11.2% | [4] -4.8% | [5] -1.55% | [6] 16.8%

CCN(CC)c1ccc(N=C2C=C(C(=O)Nc3ccccc3)C(=O)c3ccccc32)cc1
inactive: [1] -10.9% | [2] -40.3% | [3] -14.4% | [4] 6.25% | [5] -3.9% | [6] -21.4%

N=C(N)SCCSC(=N)N
inactive: [1] -13.5% | [2] -8.4% | [3] -30.6% | [4] 9.7% | [5] -16.4% | [6] 12.9%

Nc1ncnc2c1ncn2C1CC(O)C(COP(=O)(O)O)O1 (configuration not stated)
inactive: [1] 0.15% | [2] -4.65% | [3] 0.85% | [4] -23.4% | [5] 0.45% | [6] 4.7%

CC(=O)Nc1ccc(N)cc1N
inactive: [1] -1.3% | [2] -37.8% | [3] -17.9% | [4] 29.7% | [5] -6.35% | [6] 13.8%

[N-]=[N+]=NC(=O)c1ccc(S(=O)(=O)c2ccc(F)cc2)cc1
inactive: [1] 13.4% | [2] 21.8% | [3] 7.6% | [4] 7.85% | [5] 3% | [6] 38.5%

NC(=O)c1cc2c(c3c1CCCC3)CCCC2
inactive: [1] 4.2% | [2] -6.6% | [3] -3.55% | [4] -52% | [5] -13.9% | [6] -2.3%

O=S(=O)(O)c1ccc(-c2nc3ccccc3[nH]2)cc1
inactive: [1] 1.6% | [2] 8.5% | [3] 4.65% | [4] 6% | [5] 28.2% | [6] -18.9%

ClSC(c1ccccc1)(c1ccccc1)c1ccccc1
inactive: [1] 20.2% | [2] 8.9% | [3] 57.6% | [4] 10.6% | [5] -30.9% | [6] 33.4%

COc1cccc(C(=O)NNC(=O)c2cccc(OC)c2)c1
inactive: [1] -1.5% | [2] -15.9% | [3] -9.35% | [4] 9.55% | [5] -1.9% | [6] -1.85%

Cc1cccc(C)c1NC(=O)CCC(=O)NC(N)=NC#N
inactive: [1] -33.1% | [2] -23.8% | [3] -25.7% | [4] 9.7% | [5] -23.8% | [6] -23.1%

CCn1c(=O)c(Cl)c2n(C)c3ccccc3n2c1=O
inactive: [1] -6.2% | [2] -7.7% | [3] -2.85% | [4] -4.4% | [5] 10.6% | [6] -1.05%

Cc1ccc(S(=O)[O-])cc1.Cc1ccc(S(=O)[O-])cc1.[Zn+2]
inactive: [1] 26.9% | [2] 1.05% | [3] 16% | [4] 14.8% | [5] -1.95% | [6] 0.4%

CCOC(=O)C(=Cc1ccc(Oc2ccccc2)cc1)C(=O)OCC
inactive: [1] 39.4% | [2] -6% | [3] 22.1% | [4] 24.8% | [5] 6.1% | [6] 7%

CC(=O)NC1c2ccccc2-c2ccccc21
inactive: [1] -5.1% | [2] 34.2% | [3] -1.15% | [4] 42% | [5] 17.3% | [6] 3.8%

CCC(=O)Nc1cc(Cl)c(Cl)cc1C
inactive: [1] -8.7% | [2] -12.4% | [3] -13.5% | [4] -85.8% | [5] -27.2% | [6] -12%

CCC(C)OC(=Nc1ccccc1)c1ccccc1 (configuration not stated)
inactive: [1] -4.05% | [2] 5.95% | [3] -4.5% | [4] 15.7% | [5] -6.7% | [6] 2.4%

O=C(CCc1ccc(O)cc1)c1c(O)cc(O)cc1O
inactive: [1] -5.3% | [2] -29.9% | [3] -11.3% | [4] 12.9% | [5] -11.2% | [6] -9.05%

CCc1ccc2ccccc2c1N
inactive: [1] 20.6% | [2] 8.05% | [3] 6.1% | [4] -1.65% | [5] -0.3% | [6] 15.1%

CN1C(=O)N(C)C(=O)C(C)(NS(=O)(=O)c2ccc(NC(=O)CCC(=O)O)cc2)C1=O
inactive: [1] 17.6% | [2] 11.6% | [3] 12.2% | [4] 16.1% | [5] 0.95% | [6] 24.3%

CC1(C)CC([NH-])(C(=O)O)CC(C)(C)N1O.CC1(C)CC([NH-])(C(=O)O)CC(C)(C)N1O.[Cu+2]
inactive: [1] 27.6% | [2] -17.9% | [3] 16.5% | [4] -20.3% | [5] 0.7% | [6] 4.55%

CC(O)(c1ccncc1)c1cc2ccccc2n1S(=O)(=O)c1ccccc1 (configuration not stated)
inactive: [1] 2.2% | [2] 2.65% | [3] 14.8% | [4] -20.1% | [5] 1.95% | [6] 6.15%

C=CCc1cc(Br)ccc1O
inactive: [1] 20.7% | [2] 5.9% | [3] -9.85% | [4] 11.1% | [5] -17.4% | [6] 33.5%

CSc1ncc2c(C#N)c3sc4ccccc4n3c(=O)c2n1
inactive: [1] 14.8% | [2] -8.05% | [3] 32.4% | [4] 12.4% | [5] 26.5% | [6] -21.1%

COc1ccc(C(C#N)C(=O)CCC(=O)C(C#N)c2ccc(OC)c(OC)c2)cc1OC (configuration not stated)
inactive: [1] 28.3% | [2] 2.9% | [3] -8.65% | [4] -15.3% | [5] -2.8% | [6] 26.8%

CC(C)(C)c1cc(CCC(=O)Nc2ccc(Cl)cc2)[nH]c(=S)n1
inactive: [1] 1.85% | [2] -16.1% | [3] 0.4% | [4] -8.85% | [5] -5.85% | [6] -14.8%

Cc1ccsc1/C=N/Nc1ncccn1
inactive: [1] 16.1% | [2] 10.7% | [3] 23.4% | [4] 3.7% | [5] 13.9% | [6] 24.1%

O=C(COc1ccc(Cl)c(Cl)c1)NCc1ccc(Cl)cc1
inactive: [1] 7.35% | [2] 13.2% | [3] 0.1% | [4] 5.3% | [5] 29.3% | [6] 49.5%

O=C1C2=C(c3ccccc31)C(c1ccc([N+](=O)[O-])cc1)NC(=S)N2 (configuration not stated)
inactive: [1] 5.6% | [2] 8.7% | [3] 1.8% | [4] 9.8% | [5] -3.6% | [6] 32.5%

NC(=O)N/N=C/c1ccc2oc3ccccc3c2c1
inactive: [1] 40.2% | [2] 19.1% | [3] 18.4% | [4] 16.5% | [5] 18.4% | [6] 44.5%

COC(=O)c1ccccc1N=Cc1ccc(N(CCC#N)S(=O)(=O)c2ccccc2)cc1
inactive: [1] -2.05% | [2] 13.3% | [3] -6.15% | [4] 18.2% | [5] 20.3% | [6] 15.9%

O=C(O)CSCCOCCSCC(=O)O
inactive: [1] -15.9% | [2] -54% | [3] -17.1% | [4] 12.1% | [5] -16.3% | [6] -15.6%

CC1(Br)S(=O)(=O)OCCOS1(=O)=O
inactive: [1] -23% | [2] -15.9% | [3] -12.3% | [4] 6.1% | [5] -24.2% | [6] -42.5%

Cc1c(Cl)cccc1NC(=O)Oc1ccc(Cl)cc1
inactive: [1] 1.75% | [2] -2.75% | [3] -5.6% | [4] -7.45% | [5] -9.7% | [6] -4.05%

Cc1ccc(NC2=N/C(=C/c3ccco3)C(Cl)=N2)cc1
inactive: [1] -21.5% | [2] -22.1% | [3] 14.5% | [4] -1.8% | [5] 3.8% | [6] -31.9%

CCC1(C)CC(C)(C)c2ccc(C)cc21 (configuration not stated)
inactive: [1] -0.8% | [2] -2.75% | [3] -6.4% | [4] -9.2% | [5] -2.9% | [6] -2.25%
